Assay outcomes (PubChem)
Only some compounds are listed: those with a hit (about 3.7% of all), similar ones and a draw of the others.
esBAF inh: blocks esBAF chromatin remodeling in mouse ES cells; actives 2% (n = 350,000); Bmi1-luciferase knock-in reporter, 24 h; 100% = twice the neutral-well signal; AID 602393; reporter increase, % at 12.5 µM; in the data active = activation above about 40%; inconclusive = no clear call, values can overlap the other calls;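 note: 0% = median of the plate's neutral control wells and 100% = double that signal; a rise in the Bmi1 reporter signal indicates esBAF inhibition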
rRNA inh HTS: selective bacterial rRNA inhibition in E. coli; E. coli WT GFP vs humanized-ribosome RFP mutants, fluorescence, 24 h; hits give low values; DMSO median 0, no signal -100; GFP signal change (wild-type ribosome), % (test concentration not listed); actives 1.6% (n = 350,000); AID 720706;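 active = significant combined selectivity score with lowered wild-type GFP, culture density cut under 30%, mutant RFP and density less affected; inactive = any of these conditions unmet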
MLL AF4-AF9 inh: inhibitors of human MLL-AF4/AF9 interaction; P42568; AlphaScreen, biotin-AF4 peptide binding to FLAG-AF9; inhibition, % at 10 µM; actives 0.47% (n = 350,000); AID 651704;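 active = every replicate reaching a set inhibition limit, whatever the replicate mean, cut at about 25% in these data; inconclusive = mean inhibition reaches that limit but some replicates miss it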;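 note: 0% = plate neutral control median and 100% = total signal loss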
Target sequence (P42568 whole entry, looked up): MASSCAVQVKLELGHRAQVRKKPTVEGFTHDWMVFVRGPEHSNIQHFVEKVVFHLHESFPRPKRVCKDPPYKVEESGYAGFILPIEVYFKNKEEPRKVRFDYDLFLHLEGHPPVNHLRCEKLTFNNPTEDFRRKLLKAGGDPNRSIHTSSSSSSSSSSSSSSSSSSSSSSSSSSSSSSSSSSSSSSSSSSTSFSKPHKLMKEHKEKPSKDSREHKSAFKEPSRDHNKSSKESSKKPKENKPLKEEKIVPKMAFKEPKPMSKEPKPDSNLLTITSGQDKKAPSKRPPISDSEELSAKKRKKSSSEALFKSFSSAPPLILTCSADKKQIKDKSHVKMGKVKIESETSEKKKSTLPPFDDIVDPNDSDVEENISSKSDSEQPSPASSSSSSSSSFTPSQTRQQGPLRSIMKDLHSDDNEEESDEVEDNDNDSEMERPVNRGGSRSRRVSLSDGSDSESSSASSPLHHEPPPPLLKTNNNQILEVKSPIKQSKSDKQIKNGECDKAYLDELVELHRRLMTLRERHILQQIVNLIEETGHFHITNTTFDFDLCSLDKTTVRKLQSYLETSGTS
Wnt bcat act: activators of Wnt/beta-catenin signaling; activation, % at 9.35 µM; Wnt/beta-catenin reporter cell assay, activator, plate reader; actives 1.2% (n = 300,000); in the data active = activation above about 30%, passing the limit was not always enough; inconclusive = no clear call, values can overlap the other calls;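 note: 0% = neutral control wells and 100% = positive control wells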
MITF act: MITF TRPM1 promoter activation in melanoma cells; SK-MEL-5 TRPM1-promoter luciferase, 24 h; % of positive control, neutral wells = 0; actives 0.75% (n = 300,000); activation, % at 12.5 µM;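 active = mean activation of at least 80% with every replicate also reaching 80%; inconclusive = mean reaches 80% but some replicate falls short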;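 note: 0% = neutral control wells and 100% = parthenolide positive control wells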
An asterisk follows results filed as active.

Results for C=C(C)c1sc(-c2ccc(Cl)cc2)nc1C ?
esBAF inh: 49*; rRNA inh HTS: 11; MLL AF4-AF9 inh: -5; Wnt bcat act: 25; MITF act: 74

How did Fc1ccc(/C=N/NC2=Nc3cccc4cccc2c34)cc1 do in these assays?
Wnt bcat act: 58*; MITF act: 18

What do the screens show for `CCNC(=S)NCc1ccc2[nH]c(C)cc2c1`?
esBAF inh: 8; rRNA inh HTS: -3; MLL AF4-AF9 inh: 27*; Wnt bcat act: -1

What do the screens show for `CCCCNC(=O)NNC(=O)COc1cc(C)cc(C)c1`?
Wnt bcat act: -2; MITF act: -12

How did COC(CNC(=O)c1ccc2nc(-c3cccs3)c(-c3cccs3)nc2c1)OC do in these assays?
rRNA inh HTS: -22*; MLL AF4-AF9 inh: 2; Wnt bcat act: 0; MITF act: -3

How did Cc1c(CCC(=O)NCC(=O)O)c(=O)oc2cc3occ(-c4ccccc4)c3cc12 do in these assays?
esBAF inh: -3; rRNA inh HTS: -20*; MLL AF4-AF9 inh: 2; Wnt bcat act: 2; MITF act: -2

Results for NC(=O)CSc1nc(N)c2c3c(sc2n1)CCCCC3 ?
esBAF inh: 55*

How did CCCC(C)NC(=O)CSc1nnc2ccccn12 (stereo not drawn) do in these assays?
rRNA inh HTS: 17; MLL AF4-AF9 inh: -4; Wnt bcat act: -1; MITF act: -9

How did Cc1cc(OCCn2cnc3ccccc3c2=O)ccc1[N+](=O)[O-] do in these assays?
rRNA inh HTS: -4; MLL AF4-AF9 inh: -19; Wnt bcat act: -1; MITF act: 4

How did CC1Cc2cc(S(=O)(=O)N3CCCCC3)ccc2N1C(=O)C1CCC1 (stereo not drawn) do in these assays?
esBAF inh: -1; rRNA inh HTS: -3; MLL AF4-AF9 inh: -10; Wnt bcat act: 1; MITF act: 11

How did Cc1ccc(-c2csc(NC(=O)CSc3nc4ccccc4c(=O)n3CCCN(C)C)n2)cc1 do in these assays?
rRNA inh HTS: -51; MLL AF4-AF9 inh: 36*; Wnt bcat act: 2; MITF act: -41

Results for CCn1c(CCCOc2ccc(Cl)cc2Cl)n[nH]c1=S ?
esBAF inh: 13; rRNA inh HTS: -34*; MLL AF4-AF9 inh: -8; Wnt bcat act: 5; MITF act: 18

What do the screens show for `C[C@@H]1CN([C@@H](C)CO)C(=O)c2cc(NC(=O)Nc3ccccc3)ccc2O[C@@H](C)CCCCO[C@@H]1CN(C)C(=O)CCCN(C)C`?
esBAF inh: 0; rRNA inh HTS: 1; MLL AF4-AF9 inh: 1

Results for O=C(O)c1ccc(N/N=C2/CCCc3ccccc32)cc1 ?
esBAF inh: 59*; rRNA inh HTS: -8; MLL AF4-AF9 inh: -10; Wnt bcat act: 17; MITF act: 42

How did C=CCS/C(N)=N\N=C\c1c(O)ccc2ccccc12 do in these assays?
esBAF inh: inconclusive; rRNA inh HTS: -32; MLL AF4-AF9 inh: -2; Wnt bcat act: 99*; MITF act: 58

What do the screens show for `O=C(N/N=C/c1ccc2c(c1)OCO2)c1ccc2c(c1)OCO2`?
esBAF inh: 36; rRNA inh HTS: -3; MLL AF4-AF9 inh: 1; Wnt bcat act: 25; MITF act: 58

What do the screens show for `N=c1c(S(=O)(=O)c2ccc(F)cc2)cc2c(=O)n3ccccc3nc2n1CC1CCCO1` (stereo not drawn)?
esBAF inh: 3; rRNA inh HTS: 12; MLL AF4-AF9 inh: 2; Wnt bcat act: 1; MITF act: 8

Results for CCc1nc(Nc2ccccc2)c2nnn(Cc3ccccc3)c2n1 ?
esBAF inh: -1; rRNA inh HTS: -30*; MLL AF4-AF9 inh: 2; Wnt bcat act: 0; MITF act: -17

Results for COCCNC(=O)C(=O)Nc1cccc(Br)c1 ?
esBAF inh: 57*; rRNA inh HTS: 6; MLL AF4-AF9 inh: -7; Wnt bcat act: 5; MITF act: 54

How did COc1ccccc1N1CCN(CC(=O)Nc2ccc(Cl)c(C(F)(F)F)c2)CC1 do in these assays?
esBAF inh: -6; rRNA inh HTS: -53; MLL AF4-AF9 inh: -19; Wnt bcat act: -2; MITF act: -13

What do the screens show for `COCCn1c(SCC(=O)OCc2ccccc2)nc2c1c(=O)[nH]c(=O)n2C`?
esBAF inh: -3; rRNA inh HTS: -5; MLL AF4-AF9 inh: -5; Wnt bcat act: 2; MITF act: 4

How did CCCCOC(=O)C1=C(C)Nc2ncnn2C1c1ccc(OC)c(OC)c1 (stereo not drawn) do in these assays?
esBAF inh: -9; Wnt bcat act: -1; MITF act: -5

What do the screens show for `Cc1cc(C)nc(NC(=O)c2ccc(Br)s2)n1`?
esBAF inh: -1; rRNA inh HTS: -5; MLL AF4-AF9 inh: -1; Wnt bcat act: 7

How did S=c1[nH]cnc2scc(-c3ccccc3)c12 do in these assays?
esBAF inh: -5; rRNA inh HTS: -29*; MLL AF4-AF9 inh: -3; Wnt bcat act: -1; MITF act: 6

Results for COc1ccc(C)cc1C1=Nc2ccccc2C1(C)C ?
MITF act: 8

How did O=C(C[C@H]1C=C[C@H](NC(=O)Nc2ccc3c(c2)OCO3)[C@H](CO)O1)NCc1ccc(Cl)cc1 do in these assays?
esBAF inh: 10; rRNA inh HTS: -7; MLL AF4-AF9 inh: -1

How did C#CCN1C(C)=CC(=O)[C@@H](O)[C@H]1c1ccccc1Br do in these assays?
esBAF inh: 1; MLL AF4-AF9 inh: -4; Wnt bcat act: -1; MITF act: -1

Results for O=C(O)c1cccc2c1C(=O)c1cc([N+](=O)[O-])cc([N+](=O)[O-])c1-2 ?
esBAF inh: 4; rRNA inh HTS: 27; MLL AF4-AF9 inh: -2; Wnt bcat act: -4

How did CSCCC(=O)NC1CC(C)(C)Cc2c1cnn2-c1ccccc1C (stereo not drawn) do in these assays?
esBAF inh: 5; rRNA inh HTS: -3; MLL AF4-AF9 inh: -4; Wnt bcat act: 9

What do the screens show for `O=C(NNc1ccc([N+](=O)[O-])cc1[N+](=O)[O-])C1C2CCCCC21` (stereo not drawn)?
rRNA inh HTS: 5; MLL AF4-AF9 inh: 2; Wnt bcat act: -4; MITF act: -20

Results for COc1ccccc1CNC(=O)c1ccc(CNc2c(N3CCCC3)c(=O)c2=O)cc1 ?
esBAF inh: 4; rRNA inh HTS: 0; MLL AF4-AF9 inh: -2; Wnt bcat act: -1

What do the screens show for `CN1C(c2ccc(F)cc2)=CS/C1=C(/C#N)c1nnc(N2CCOCC2)n1-c1ccccc1`?
rRNA inh HTS: 2; MLL AF4-AF9 inh: -1; Wnt bcat act: -1; MITF act: 16

What do the screens show for `COc1ccccc1C(=O)C1CCCN(C(=O)CCC(=O)c2ccccc2)C1` (stereo not drawn)?
rRNA inh HTS: -28*; MLL AF4-AF9 inh: -2; Wnt bcat act: -1; MITF act: 6

How did Cc1ccc(OCc2ccc([N+](=O)[O-])cc2)c([N+](=O)[O-])n1 do in these assays?
rRNA inh HTS: 14; MLL AF4-AF9 inh: -2; Wnt bcat act: 33*; MITF act: 139*

How did Cc1nnc(NC(=O)c2ccc3ccccc3n2)s1 do in these assays?
esBAF inh: 43*; rRNA inh HTS: -2; MLL AF4-AF9 inh: -1; Wnt bcat act: 13; MITF act: 49
